According to PubChem BioAssay:
Activity calls are given as the source filed them. Unless noted, no rule for the calls is given here.

Tests used:
[1] = test system: Wnt5a (protein binding on small-molecule microarray); assay: small molecules binding Wnt5a protein – biophysical, small-molecule microarray, 635/667 nm fluorescence, primary screen (AID 1142); settings: 635 nm fluorescence, higher = more signal;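 also: fluorescence read at 667 nm with signal to noise per printed feature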
[2] = ATP-based viability of Huh7 replicon cells – cell-based, CellTiter-Glo luminescence, basal, 48 h, cytotoxicity control for HCV replication inhibitor project, primary screen (AID 1143); settings: higher = more signal, called active from +8 up or from −8 down;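 also: Huh7 hepatoma cells carrying a hepatitis C replication reporter with no stimulus; test concentration not given here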
[3] = Pseudomonas biofilm growth suppression – PAO1 strain, BacTiter-Glo luminescence, LB-PBS, primary screen (AID 1144); settings: P. aeruginosa PAO1 biofilm, 12 h, higher = more signal
[4] = basal CRE-LacZ reporter activity in PC12 – cell-based, unstimulated, primary screen (AID 1145); settings: no forskolin, luminescence, 4.5 h, higher = more signal, called active from +8 up or from −8 down
[5] = forskolin-driven CRE-LacZ activity in PC12 – cell-based, CRE-LacZ reporter, forskolin-stimulated, primary screen (AID 1146); settings: luminescence, 4.5 h, higher = more signal, called active from +8 up or from −8 down;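 also: PC12 cells with 6xCRE LacZ reporter stimulated by forskolin 10 µM; beta-galactosidase reporter signal reflecting CREB driven transcription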
[6] = molecular target: Streptavidin (Streptomyces avidinii) (UniProt P22629); assay: compounds binding control protein streptavidin – biophysical, small-molecule microarray, 635/667 nm fluorescence, artefact control for SMM compound annotation, primary screen (AID 1147); settings: higher = more signal;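 also: signal reflects streptavidin binding to arrayed compounds as a control protein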
[7] = probe aInhba binding on compound microarray – biochemical, small-molecule microarray, 635/667 nm fluorescence, primary screen (AID 1148); settings: higher = more signal;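 also: score merges 667nm spot fluorescence with signal-to-noise for antibody binding to printed compounds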
Torsin-1A (Homo sapiens) [8] = molecular target: Torsin-1A (Homo sapiens) (UniProt O14656); assay: TOR1A wild-type binding on microarray – cell lysate, small-molecule microarray, lysate, 635/667 nm, primary screen (AID 1149); settings: COS7 hTOR1A-WT lysate, 635 nm fluorescence, higher = more signal
Torsin-1A (Homo sapiens) [9] = molecular target: Torsin-1A (Homo sapiens) (UniProt O14656); assay: torsin A mutant lysate binding on microarrays – cell lysate, small-molecule microarray, COS7 lysate, 635/667 nm fluorescence, primary screen (AID 1150); settings: COS7 hTOR1A mutant lysate, 635 nm fluorescence, higher = more signal;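 also: score pools 667 nm emission and signal to noise measuring lysate protein binding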
[10] = test system: Sonic hedgehog protein (Shh); assay: Sonic hedgehog microarray binding compounds – biochemical, small-molecule microarray, 635/667 nm fluorescence, primary screen (AID 1151); settings: 635 nm fluorescence, higher = more signal;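 also: Shh protein binding to compounds spotted on small-molecule microarray slides; score combines spot fluorescence intensity with signal-to-noise across triplicate slides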
[11] = optical density shifts of acrAB sulA E. coli – strain DRC41, OD650, 48 h, E. coli filamentation inducer project, primary screen (AID 1152); settings: higher = more signal, called active from +8 up or from −8 down;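 also: E. coli MC1000 strain DRC41 lacking acrAB efflux pump and sulA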
[12] = probe aLefty1 binding on compound microarray – biochemical, small-molecule microarray, 635/667 nm fluorescence, primary screen (AID 1153); settings: higher = more signal;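 also: score merges spot fluorescence with signal-to-noise ratio from the scanned slide images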
[13] = plasmodial surface anion channel blockers, osmotic lysis – cell-based, P. falciparum Indochina, OD700, 1 h, primary screen (AID 1154); settings: P. falciparum Indochina infected RBC osmotic lysis, higher = more signal, called active from +8 up or from −8 down
[14] = plasmodial surface anion channel blockers, osmotic lysis – cell-based, P. falciparum Indochina, OD700, 2 h, primary screen (AID 1155);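 also: lysis reports solute entry through the parasite surface anion channel PSAC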; settings: P. falciparum Indochina infected erythrocytes, higher = more signal, called active from +8 up or from −8 down
[15] = changes in parasitized red cell lysis, either direction – P. falciparum Indochina, OD700, 3 h, PSAC antagonist project, primary screen (AID 1156); settings: P. falciparum-infected erythrocytes, osmotic lysis, higher = more signal, called active from +8 up or from −8 down
[16] = plasmodial surface anion channel blockers, osmotic lysis – cell-based, P. falciparum Indochina, OD700, 18 h, primary screen (AID 1157); settings: P. falciparum Indochina infected erythrocytes, osmotic lysis OD700, 18 h; higher = more signal, called active from +8 up or from −8 down
[17] = S6 kinase pathway phospho-S6 level changes – cell-based, A549, cytoblot, luminescence, serum-stimulated, primary screen (AID 1158); settings: 5 h, higher = more signal;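 also: serum-stimulated A549 lung adenocarcinoma cells; signal is phosphorylated S6 detected by cytoblot immunostaining with HRP secondary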
[18] = molecular target: NADPH oxidase 2 (Homo sapiens) (UniProt P04839); assay: compounds shifting NOX2 Amplex Red fluorescence – cell-based, HEK293-NOX2, PMA-stimulated, NOX inhibitor project, primary screen (AID 1159); settings: 45 min, higher = more signal, called active from +8 up or from −8 down; also: test concentration not given here
[19] = molecular target: NADPH oxidase 4 (Homo sapiens) (UniProt Q9NPH5); assay: compounds shifting NOX4 Amplex Red fluorescence – cell-based, HEK293-NOX4, tetracycline-induced, NOX inhibitor project, primary screen (AID 1160); settings: HEK293-NOX4, Amplex Red H2O2 fluorescence, 45 min; higher = more signal, called active from +8 up or from −8 down
[20] = molecular target: NADPH oxidase 5 (Homo sapiens) (UniProt Q96PH1); assay: compounds shifting NOX5 Amplex Red fluorescence – cell-based, HEK293-NOX5, NOX inhibitor project, primary screen (AID 1161); settings: HEK293-NOX5, ionomycin, 45 min, higher = more signal
Chain of NADPH oxidase 5 (Homo sapiens) (Q96PH1 whole entry, looked up): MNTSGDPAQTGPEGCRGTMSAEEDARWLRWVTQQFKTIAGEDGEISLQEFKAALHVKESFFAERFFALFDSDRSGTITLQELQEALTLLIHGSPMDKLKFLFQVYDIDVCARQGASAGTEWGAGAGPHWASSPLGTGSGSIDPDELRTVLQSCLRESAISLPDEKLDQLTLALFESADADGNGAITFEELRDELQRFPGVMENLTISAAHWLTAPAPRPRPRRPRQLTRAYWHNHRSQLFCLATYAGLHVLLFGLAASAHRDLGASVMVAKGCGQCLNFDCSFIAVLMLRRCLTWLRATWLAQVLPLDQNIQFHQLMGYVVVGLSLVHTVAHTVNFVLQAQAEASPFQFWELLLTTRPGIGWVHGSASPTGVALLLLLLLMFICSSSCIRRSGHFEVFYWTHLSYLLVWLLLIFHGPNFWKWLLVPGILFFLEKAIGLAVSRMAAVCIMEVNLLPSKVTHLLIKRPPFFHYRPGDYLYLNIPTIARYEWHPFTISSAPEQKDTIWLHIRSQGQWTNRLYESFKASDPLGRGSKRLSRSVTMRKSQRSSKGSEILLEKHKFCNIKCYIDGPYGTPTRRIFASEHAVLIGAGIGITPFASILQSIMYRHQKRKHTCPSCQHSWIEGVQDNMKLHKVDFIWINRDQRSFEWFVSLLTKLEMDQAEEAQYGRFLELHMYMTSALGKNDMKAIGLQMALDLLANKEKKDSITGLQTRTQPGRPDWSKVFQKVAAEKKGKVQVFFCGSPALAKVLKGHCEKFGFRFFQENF

Chain of NADPH oxidase 2 (Homo sapiens) (P04839 whole entry, looked up): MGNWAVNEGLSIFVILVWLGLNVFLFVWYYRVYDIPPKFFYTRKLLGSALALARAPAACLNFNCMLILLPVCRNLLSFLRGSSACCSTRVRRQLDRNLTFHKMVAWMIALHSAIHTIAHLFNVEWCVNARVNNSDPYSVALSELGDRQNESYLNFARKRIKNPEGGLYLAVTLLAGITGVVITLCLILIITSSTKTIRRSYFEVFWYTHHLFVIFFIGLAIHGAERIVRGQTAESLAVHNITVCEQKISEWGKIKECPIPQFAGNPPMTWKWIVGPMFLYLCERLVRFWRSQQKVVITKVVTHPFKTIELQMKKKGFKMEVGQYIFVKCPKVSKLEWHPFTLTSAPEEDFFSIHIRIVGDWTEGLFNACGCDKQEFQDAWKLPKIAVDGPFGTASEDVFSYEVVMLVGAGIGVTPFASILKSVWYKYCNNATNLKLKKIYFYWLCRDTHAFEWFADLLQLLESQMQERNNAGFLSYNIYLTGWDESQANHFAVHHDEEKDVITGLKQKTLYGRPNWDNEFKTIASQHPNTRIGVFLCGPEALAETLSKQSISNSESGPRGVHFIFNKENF
Chain of Torsin-1A (Homo sapiens) (O14656 whole entry, looked up): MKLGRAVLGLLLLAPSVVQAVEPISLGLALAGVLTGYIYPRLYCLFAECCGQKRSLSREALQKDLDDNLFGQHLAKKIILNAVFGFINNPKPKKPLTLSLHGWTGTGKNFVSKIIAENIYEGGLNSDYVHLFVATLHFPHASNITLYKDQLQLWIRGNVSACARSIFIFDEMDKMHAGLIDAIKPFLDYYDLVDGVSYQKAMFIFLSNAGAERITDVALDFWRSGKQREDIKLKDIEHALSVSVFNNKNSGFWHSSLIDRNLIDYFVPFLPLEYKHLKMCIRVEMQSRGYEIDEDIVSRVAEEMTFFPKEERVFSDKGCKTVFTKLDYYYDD
Chain of Streptavidin (Streptomyces avidinii) (P22629 whole entry, looked up): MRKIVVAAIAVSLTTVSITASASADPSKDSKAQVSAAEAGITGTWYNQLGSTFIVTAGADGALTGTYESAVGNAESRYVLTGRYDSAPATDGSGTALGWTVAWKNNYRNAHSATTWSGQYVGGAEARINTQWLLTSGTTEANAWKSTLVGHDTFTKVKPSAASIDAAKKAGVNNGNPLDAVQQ
Chain of NADPH oxidase 4 (Homo sapiens) (Q9NPH5 whole entry, looked up): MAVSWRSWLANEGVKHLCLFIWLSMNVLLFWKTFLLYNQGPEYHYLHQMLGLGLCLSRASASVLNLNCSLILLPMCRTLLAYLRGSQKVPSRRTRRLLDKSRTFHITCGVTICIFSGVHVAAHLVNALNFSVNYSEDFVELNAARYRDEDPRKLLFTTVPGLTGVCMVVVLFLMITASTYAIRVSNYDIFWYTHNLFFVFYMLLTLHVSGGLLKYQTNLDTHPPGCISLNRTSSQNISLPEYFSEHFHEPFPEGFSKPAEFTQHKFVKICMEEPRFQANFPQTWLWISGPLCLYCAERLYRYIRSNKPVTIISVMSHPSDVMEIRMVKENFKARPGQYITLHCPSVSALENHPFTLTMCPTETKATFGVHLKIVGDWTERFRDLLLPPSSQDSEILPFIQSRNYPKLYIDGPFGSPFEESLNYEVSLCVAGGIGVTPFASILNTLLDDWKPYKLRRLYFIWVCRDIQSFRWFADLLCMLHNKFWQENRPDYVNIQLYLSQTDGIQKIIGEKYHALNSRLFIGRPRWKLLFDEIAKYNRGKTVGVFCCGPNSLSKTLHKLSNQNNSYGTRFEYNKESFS

| Compound | composite z-score [1] | z-score [2] | z-score [3] | z-score [4] | z-score [5] | composite z-score [6] | composite z-score [7] | composite z-score (Torsin-1A (Homo sapiens) [8]) | composite z-score (Torsin-1A (Homo sapiens) [9]) | composite z-score [10] | z-score [11] | composite z-score [12] | z-score [13] | z-score [14] | z-score [15] | z-score [16] | z-score [17] | z-score [18] | z-score [19] | z-score [20] |
| --- | --- | --- | --- | --- | --- | --- | --- | --- | --- | --- | --- | --- | --- | --- | --- | --- | --- | --- | --- | --- |
| COCCOC(=O)N1C(=O)[C@@]2(c3cc(C#CCCO)ccc31)[C@H](C(=O)NC[C@H](O)c1ccccc1)[C@H]1C(=O)O[C@H](c3ccccc3)[C@H](c3ccccc3)N1[C@@H]2c1ccc(OCCO)cc1 | 0.041 | -3.14 (inactive) | -1.71 (inactive) | -1.97 (inactive) | -1.18 (inactive) | 0.738 | 0.0444 | 0.269 | 0.126 | 1.85 | 1.96 (inactive) | -0.0276 | 3.45 (inactive) | 1.02 (inactive) | -0.431 (inactive) | 0.212 (inactive) | 0.568 | 1.75 (inactive) | 1.13 (inactive) | -0.0265 |
| CC(C)N1C(=O)c2ccccc2[C@](C)(C(=O)NC2CC2)[C@@H]1c1ccc(CO)cc1 | 0.204 | -0.997 (inactive) | -0.723 (inactive) | 0.118 (inactive) | 0.957 (inactive) | -0.166 | -0.2 | 1.11 | 0.74 | 0.889 | 0.897 (inactive) | 0.0451 | 0.838 (inactive) | 0.122 (inactive) | -0.173 (inactive) | 0.475 (inactive) | -0.0085 | -0.987 (inactive) | -0.354 (inactive) | -0.547 |
| CC(C)C(CO)N1C(=O)[C@@H]2[C@H]3C(=O)OCC=C[C@H]3OC23C=CCN(c2ccc4ccccc4c2)C(=O)[C@@H]13 (stereo not given in full) | -0.0522 | -0.372 (inactive) | 2.05 (inactive) | 0.732 (inactive) | 0.755 (inactive) | -0.818 | -0.179 | -0.905 | -2.07 | -0.506 | -0.165 (inactive) | -0.147 | 0.244 (inactive) | 0.884 (inactive) | 0.686 (inactive) | 0.6 (inactive) | -0.575 | 0.902 (inactive) | 0.357 (inactive) | 1.74 |
| [N-]=[N+]=NCc1ccccc1[C@H]1OC(c2ccc(OCCCO)cc2)=N[C@@]1(Cc1ccccc1)C(=O)NCC(O)CO (stereo not given in full) | 0.11 | -2.11 (inactive) | -0.737 (inactive) | 0.96 (inactive) | 0.452 (inactive) | 0.496 | 0.296 | 0.379 | 0.894 | -0.76 | -0.112 (inactive) | 1.61 | 25.4 (active) | 12.1 (active) | 1.87 (inactive) | 1.67 (inactive) | -0.09 | 0.046 (inactive) | 0.497 (inactive) | -0.796 |
| Cc1ccc(S[C@]2(C(=O)NCc3ccccc3)CC(=O)N(Cc3cc(C(F)(F)F)cc(C(F)(F)F)c3)[C@@H]2c2ccc(CO)cc2)cc1 | -0.492 | -0.0639 (inactive) | 0.315 (inactive) | 0.829 (inactive) | 1.21 (inactive) | -0.684 | -0.126 | -1.3 | -0.755 | 0.824 | -0.957 (inactive) | -0.109 | 2.21 (inactive) | 0.818 (inactive) | 0.677 (inactive) | 0.352 (inactive) | -0.466 | 0.314 (inactive) | 0.546 (inactive) | 0.832 |
| NC(=O)[C@]1(Cc2ccccc2)N=C(c2ccc(OCCCO)cc2)O[C@@H]1c1ccccc1 | 0.0788 | -2.3 (inactive) | -0.783 (inactive) | 5.59 (inactive) | 1.49 (inactive) | 0.452 | 0.0872 | -0.783 | -0.0179 | -0.955 | -0.465 (inactive) | 0.351 | 26.5 (active) | 15.6 (active) | 0.531 (inactive) | 2.19 (inactive) | -0.0349 | -0.273 (inactive) | -0.228 (inactive) | 0.575 |
| OCCCc1cc[n+](Cc2cccc(OC(F)(F)F)c2)cc1 | 0.012 | -1.79 (inactive) | -0.781 (inactive) | -0.374 (inactive) | 1.69 (inactive) | 0.274 | -0.0538 | 1.03 | 1.59 | 1.82 | -0.123 (inactive) | 0.363 | 0.514 (inactive) | 0.816 (inactive) | 1.54 (inactive) | 0.916 (inactive) | 0.211 | 0.972 (inactive) | -0.285 (inactive) | 0.384 |
| O=C1OCCC=C[C@H]2OC34C=CCN(CCN5CCOCC5)C(=O)[C@H]3N(CCO)C(=O)[C@@H]4C12 (stereo not given in full) | -0.141 | 0.473 (inactive) | 0.329 (inactive) | -0.358 (inactive) | -0.0338 (inactive) | -0.983 | -0.168 | -0.23 | 0.0141 | 0.731 | -0.392 (inactive) | -0.231 | 0.329 (inactive) | 0.392 (inactive) | 0.918 (inactive) | 0.551 (inactive) | 0.65 | 0.808 (inactive) | 0.49 (inactive) | 0.0715 |
